In PubChem BioAssay (NCI):
“And” between values parts separate entries of the source, which are not always exact repeats. Equal values may be shown once. The panel holds about 79,000 compounds, 15% with a hit somewhere; the sample as a whole holds those more often. Rule as the data show it: active = growth inhibition above about 70%; inactive = the rest. Where a SMILES comes first, the peptide text is derived from it. Bridges are numbered along the chain shown (N, C = ends). [ ]: non-standard residue; d: D form. Aib = CC(C)(N)C(=O)O; βAla = NCCC(=O)O

What was measured:
[1] = NCI Yeast Anticancer Drug Screen. Data for the rad50 strain (AID 155);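 also: 0% = growth of vehicle-only cultures of the same strain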; details: S. cerevisiae rad50 strain growth inhibition, hits give high values; at 50.0 µM unless noted
Summary of the method: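 A DNA repair-deficient yeast mutant serves as the test organism; compound-induced growth inhibition is calculated against vehicle-treated cells.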

[2] = NCI Yeast Anticancer Drug Screen. Data for the mec2-1 strain (AID 157); details: S. cerevisiae mec2-1 strain, hits give high values; at 50.0 µM unless noted
Summary of the method: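 Each compound was tested on mec2-1 yeast, a strain altered in DNA damage repair or cell cycle control. Growth inhibition is reported relative to vehicle.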

[3] = NCI Yeast Anticancer Drug Screen. Data for the sgs1 mgt1 strain (AID 161);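 also: 0% = growth of cultures given vehicle only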; details: S. cerevisiae sgs1 mgt1 strain, hits give high values; at 50.0 µM unless noted
Summary of the method: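 Test agents were incubated with a DNA-repair-mutant yeast strain. Growth was then read and compared against vehicle-treated controls.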

[4] = NCI Yeast Anticancer Drug Screen. Data for the cln2 rad14 strain (AID 165);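 also: 0% = growth equal to vehicle treated cultures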; details: S. cerevisiae cln2 rad14 strain, hits give high values; at 50.0 µM unless noted
Summary of the method: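 Test compounds were added to cln2 rad14 yeast cultures; inhibition of growth was then determined by comparison with vehicle treatment.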

[5] = NCI Yeast Anticancer Drug Screen. Data for the bub3 strain (AID 167); details: S. cerevisiae bub3 mutant strain, hits give high values; at 50.0 µM unless noted
Summary of the method: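 Inhibition values come from growth of compound-treated mutant yeast normalised to vehicle-treated controls.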

[6] = NCI Yeast Anticancer Drug Screen. Data for the mlh1 rad18 strain (AID 175); details: S. cerevisiae mlh1 rad18 strain growth inhibition, hits give high values; at 50.0 µM unless noted
Summary of the method: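 Inhibition values reflect reduced growth of mutant yeast versus vehicle-treated controls following compound exposure; the mutations affect DNA damage repair.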

Measured: growth inhibition

O=C1c2ccc3c4ccccc4n(-c4ccccc4)c3c2C(=O)N1c1ccc(Cl)cc1
inactive: [1] -11.8% | [2] -2.95% | [3] -26.2% | [4] 24.9% | [5] -18.4% | [6] -7.05%

CCOP(=O)(C/C(=N/NC(C)(C)C)C(=O)Nc1nc2ccc(C)cc2s1)OCC
inactive: [1] -14% | [2] 3.7% | [3] -26.1% | [4] -30.4% | [5] -0.5% | [6] -18.6%

O=CC(O)C(Cl)C(Cl)C(O)CCl (stereo unspecified)
inactive: [1] -0.65% and 2.1% | [2] -1.85% and -3.6% | [3] 0.65% and 8.3% | [4] 9.75% and -46% | [5] -2.65% and -11% | [6] 40.7% and -14.5%

CC1(C)NC(=O)C(NC(=O)C(N)CC(=O)O)CCCCNC(=O)CCNC1=O (stereo unspecified) (H-DK[Aib][βAla]; lactam 2-C; configuration not given here)
inactive: [1] -4.35% | [2] -67.5% | [3] -32.3% | [4] -10.6% | [5] 6.35% | [6] -17.9%

Nc1cccc2c1nc(NCCO)c1ccccc12
inactive: [1] 23.8% | [2] 3.5% | [3] -15.6% | [4] -4.5% | [5] 10.7% | [6] 49.1%

CCCCNC(=S)Nn1c(-c2ccccc2)nc2ccccc2c1=O
inactive: [1] 18.6% | [2] -43% | [3] -20.8% | [4] -37.5% | [5] -31.9% | [6] 0.9%

OCC(O)COc1ccc(F)cc1 (stereo unspecified)
inactive: [1] 19.7% | [2] -16.2% | [3] -0.15% | [4] 4.55% | [5] -6.25% | [6] -12.1%

CC(=O)CC(=O)Nc1nc2ccccc2s1
inactive: [1] -4.45% | [2] 2.65% | [3] 9.05% | [4] -13.2% | [5] -7.5% | [6] 15.2%

CNC(=O)Nc1cccc(C(=O)O)c1
inactive: [1] -0.3% | [2] -16.8% | [3] -11.1% | [4] -50.9% | [5] 4.35% | [6] 4.35%

COc1ccc(/C=C(/NC(=O)c2ccccc2)C(=O)O)c(OC)c1
inactive: [1] -7.35% | [2] -5.1% | [3] 1.2% | [4] -61.4% | [5] -10.1% | [6] -9.65%

O=C(OCc1ccccc1)ON1C(=O)C2C3C=CC(C3)C2C1=O (stereo unspecified)
inactive: [1] -26.4% | [2] -54.2% | [3] 12.5% | [4] -9.1% | [5] -19% | [6] 5.05%

CC1Nc2ccccc2C1C (stereo unspecified)
inactive: [1] -35.2% | [2] -49% | [3] -62.1% | [4] 7.05% | [5] -59.6% | [6] -12.5%

NC1CCC[C@@H](O)[C@H]1O (stereo partly specified)
inactive: [1] -4.9% | [2] 22.9% | [3] 8.7% | [4] -7.1% | [5] 9.6% | [6] -0.55%

CC(C)(O)CCNc1ncnc2c1ncn2C1OC(CO)C(O)C1O (stereo unspecified)
inactive: [1] 2% | [2] -1.75% | [3] 9.7% | [4] -6.8% | [5] 13.9% | [6] 13.8%

CCOC(OCC)C1(C)CC=CCC1 (stereo unspecified)
inactive: [1] 20.4% | [2] 11.3% | [3] 5.05% | [4] -3.4% | [5] 3.15% | [6] 6.4%

COC(=O)/C=C(\C(=O)OC)N1CCCCC1
inactive: [1] 1.55% | [2] -3.8% | [3] -6.55% | [4] -29.9% | [5] 2.3% | [6] -23.1%

C#CC(C)(O)CCC(C)C (stereo unspecified)
inactive: [1] -10% | [2] -16.1% | [3] -3.3% | [4] 14.5% | [5] 10.8% | [6] -16.9%

Cc1cc(-c2cc(C)c(O)c(C)c2)cc(C)c1O
inactive: [1] 17.1% and -1.5% | [2] 16.6% and 0.8% | [3] 39.1% and -7.05% | [4] 14.9% and -4.3% | [5] 4.7% and -35.7% | [6] 23.2% and 3.3%

CCCCCCCCCCCC(=O)CCCCCCCCCCCC(=O)OC
inactive: [1] 2.15% | [2] 15.4% | [3] 17.1% | [4] 14.2% | [5] 45% | [6] -2.35%

COc1ccc2occ(CCC(=O)O)c2c1
inactive: [1] 6.4% | [2] -0.75% | [3] -2.25% | [4] -25.9% | [5] -1.1% | [6] 6.9%

Cc1cc2nc3c(C(OC4OC(CO)C(O)C(O)C4O)C(O)CO)nn(-c4ccc(F)cc4)c3nc2cc1C (stereo unspecified)
inactive: [1] 3.6% | [2] -6.85% | [3] -47.7% | [4] 25.6% | [5] 3.45% | [6] 1%

O=C(C#Cc1ccccc1)Nc1ccccc1CC(c1c[nH]c2ccccc12)c1c[nH]c2ccccc12
inactive: [1] 0.75% | [2] -2.25% | [3] 1.55% | [4] 5.4% | [5] 8.85% | [6] -7.65%

COc1ccc([N+](=O)[O-])cc1N(C)C
inactive: [1] 19.1% | [2] 17.4% | [3] 13.6% | [4] 9% | [5] -14.2% | [6] 4.55%

N#Cc1ccc(OC(=O)Nc2ccc(F)cc2)cc1
inactive: [1] -4.1% | [2] -14.2% | [3] 12.2% | [4] 18.6% | [5] 10.7% | [6] 8.8%

O=C1CSC2=NCCN12
inactive: [1] 14.8% and 22.8% | [2] -3.6% and -15.3% | [3] -5.25% and 6.8% | [4] 1.5% and 3.2% | [5] 1.55% and -11.9% | [6] 21.3% and 18.8%

ClCCCCCNC1CCCCC1
inactive: [1] -1.2% | [2] -45.6% | [3] -4.3% | [4] -15.7% | [5] -17.2% | [6] -14.2%

Nc1ccccc1[N+](=O)[O-]
inactive: [1] -14.4% | [2] -3.45% | [3] -14.7% | [4] -15.7% | [5] 1.5% | [6] -1.55%

CCN1CCN(c2nc3ccccc3c3c2CCOc2ccccc2-3)CC1
inactive: [1] -12.4% | [2] -16.9% | [3] -15.8% | [4] 19.1% | [5] 0.25% | [6] 6%

C[C@@]1([N+](=O)[O-])CC2CCC1C2 (stereo partly specified)
inactive: [1] -3.9% | [2] -12.5% | [3] -16.4% | [4] -6.45% | [5] 2.55% | [6] -9.55%

O=S(=O)(Cl)c1ccc(Cl)cc1
inactive: [1] -4.6% | [2] 13.1% | [3] 6.8% | [4] 1.5% | [5] -16.6% | [6] -7.25%

O=C(CCCC1CCCCC1)OC1CCCCC1
inactive: [1] 5.3% | [2] 8.4% | [3] 8.7% | [4] -8.05% | [5] -3.9% | [6] -1.3%

O=[N+]([O-])c1cc(N(c2ccccc2)c2ccccc2)c(Cl)cc1Cl
inactive: [1] -8.35% | [2] -16.1% | [3] -27.1% | [4] -2.55% | [5] 5.5% | [6] -3%

CCN(CC)CCN(CC)C(=S)Nc1ccccc1
inactive: [1] 1.75% | [2] 21.2% | [3] 23.2% | [4] -4.65% | [5] 2% | [6] 12.2%

Nc1nc2cc(F)ccc2o1
inactive: [1] 1.05% | [2] -26.1% | [3] -9.7% | [4] -20.1% | [5] -21.6% | [6] -15.2%

C=CCN(CC=C)C(=O)Nc1cccc(C)c1
inactive: [1] -27.2% | [2] -43.9% | [3] 1.3% | [4] -3.15% | [5] -2.6% | [6] -21%

COc1cc(Nc2cnc3cc(C(F)(F)F)ccc3n2)cc(OC)c1OC
inactive: [1] 16.9% | [2] 0.95% | [3] 21.9% | [4] 12.2% | [5] -14.1% | [6] -1.55%

COc1ccc(/C=C2\C(=O)Nc3ccccc32)cc1OC
inactive: [1] -3.4% | [2] 5.45% | [3] -9% | [4] -10.4% | [5] -1.95% | [6] -4.4%

O=C(O)C1CCc2ccccc21 (stereo unspecified)
inactive: [1] -15.8% | [2] -46.5% | [3] -15.2% | [4] -12.2% | [5] -26.6% | [6] -20.1%

O=C1CCCC2CCCC(=O)N12
inactive: [1] -1.35% | [2] -0.85% | [3] -0.4% | [4] 8.9% | [5] 1% | [6] -9.7%

CS(=O)(=O)OCC(Br)C(Br)COS(C)(=O)=O (stereo unspecified)
inactive: [1] 2.8% | [2] 5.2% | [3] 7.7% | [4] 26.4% | [5] -5.3% | [6] 10.2%

Cc1cc([N+](=O)[O-])c(Nc2ccc(C)c(Cl)c2)c([N+](=O)[O-])c1
inactive: [1] 8.15% | [2] 36.7% | [3] 29.6% | [4] -8.05% | [5] 52.1% | [6] 33.6%
